About 7,900 targets were measured; listed, in parts, are those with a hit and a random draw of the rest. About 0.6% of all pairs of compound and target were hits. Values without a mark were called inactive.
Columns and labels:
Experiment in all cases: log2 fold change, soluble protein after heating vs DMSO (PISA); higher = thermal stabilisation; K562 cells, 10 uM, 30 min; active = over 0.2 and 3.5 SD of the protein, either way, in both replicates (recomputed)
[1] = compound: NC(=O)Nc1cc(-c2cccc(F)c2)sc1C(=O)N[C@H]1CCCNC1
Outline: (§1)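 K562 cells (2×10^6 cells/mL) were treated with 10 μM compound for 30 min, and aliquots were heated for 3 min over 48°C-58°C. Pooled aliquots were extracted in PBS with 0.5% NP-40 at 4°C, and the supernatant after 21,000xg for 90 min was measured by TMTpro 16plex LC-MS/MS with channel sums equalised. Reported thermal stability, relative to control samples and from duplicates, is a log2 fold change.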

[2] = compound: NC(=O)c1cnc(N[C@@H]2CCCC[C@@H]2N)nc1Nc1cccc(-n2nccn2)c1
Outline: as §1

[3] = compound: NC1(c2ccc(-c3nc4ccn5c(=O)[nH]nc5c4cc3-c3ccccc3)cc2)CCC1
Outline: as §1

[4] = compound: NCC(=O)Nc1ccc(-n2nc(C(F)(F)F)cc2-c2ccc3c(ccc4ccccc43)c2)cc1
Outline: as §1

[5] = compound: Nc1ccccc1NC(=O)c1ccc(CNC(=O)OCc2cccnc2)cc1 [entinostat]
Outline: as §1

[6] = compound: O=C(CCCCCCC(=O)Nc1ccccc1)NO [vorinostat]
Outline: as §1

[7] = compound: O=C(CCCCCCNC(=O)c1cnc(N(c2ccccc2)c2ccccc2Cl)nc1)NO [citarinostat]
Outline: as §1

[8] = compound: O=C(O)c1ccc2c(c1)nc(Nc1cccc(Cl)c1)c1ccncc12 [silmitasertib]
Outline: as §1

[9] = compound: c1cc(OCCN2CCCCC2)cc(-c2n[nH]c3ccc(-c4nnc[nH]4)cc23)c1
Outline: as §1

[10] = compound: c1cn2cc(-c3ccc4cn[nH]c4c3)nc(Nc3ccc(N4CCOCC4)cc3)c2n1 [entospletinib]
Outline: as §1

[11] = compound: O=C1NC(=O)C(c2cnc3ccccn23)=C1c1cn2c3c(cc(F)cc13)CN(C(=O)N1CCCCC1)CC2
Outline: as §1

MRFAP1 (UniProt Q9Y605)
log2 fold change [1]: 0.134 | log2 fold change [2]: 0.01 | log2 fold change [3]: 0.021 | log2 fold change [4]: -0.082 | log2 fold change [5]: 0.014 | log2 fold change [6]: 0.15 | log2 fold change [7]: 0.133 | log2 fold change [8]: -0.019 | log2 fold change [9]: -0.028 | log2 fold change [10]: 0.005

MSANTD2 (UniProt Q6P1R3)
log2 fold change [1]: -0.041 | log2 fold change [4]: -0.065 | log2 fold change [5]: -0.184 | log2 fold change [7]: -0.124 | log2 fold change [11]: 0.004 | log2 fold change [9]: 0.16 | log2 fold change [10]: -0.364

P4HA2 (UniProt O15460)
Chain of UniProt O15460 (O15460 whole entry, looked up): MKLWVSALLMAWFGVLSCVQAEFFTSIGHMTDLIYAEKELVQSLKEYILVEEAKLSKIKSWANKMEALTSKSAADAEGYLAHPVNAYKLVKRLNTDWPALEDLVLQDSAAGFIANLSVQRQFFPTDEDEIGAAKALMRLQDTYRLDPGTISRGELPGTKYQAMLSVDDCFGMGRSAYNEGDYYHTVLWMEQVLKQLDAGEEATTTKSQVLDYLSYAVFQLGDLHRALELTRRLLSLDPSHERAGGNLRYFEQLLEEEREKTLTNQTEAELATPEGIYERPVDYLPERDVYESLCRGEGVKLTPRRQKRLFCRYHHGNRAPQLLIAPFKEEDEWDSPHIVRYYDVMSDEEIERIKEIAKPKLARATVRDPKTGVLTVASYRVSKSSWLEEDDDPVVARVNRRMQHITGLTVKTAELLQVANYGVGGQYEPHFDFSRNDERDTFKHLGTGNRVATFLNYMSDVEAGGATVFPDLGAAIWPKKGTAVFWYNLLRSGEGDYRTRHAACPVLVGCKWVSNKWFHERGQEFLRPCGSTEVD
log2 fold change [1]: -0.034 | log2 fold change [3]: -0.129 | log2 fold change [4]: 0.063 | log2 fold change [5]: -0.104 | log2 fold change [6]: -0.047 | log2 fold change [7]: -0.019 | log2 fold change [8]: 0.025 | log2 fold change [11]: 0.201 | log2 fold change [9]: -0.021 | log2 fold change [10]: 0.021

NCOA5 (UniProt Q9HCD5)
Chain of UniProt Q9HCD5 (Q9HCD5 whole entry, looked up): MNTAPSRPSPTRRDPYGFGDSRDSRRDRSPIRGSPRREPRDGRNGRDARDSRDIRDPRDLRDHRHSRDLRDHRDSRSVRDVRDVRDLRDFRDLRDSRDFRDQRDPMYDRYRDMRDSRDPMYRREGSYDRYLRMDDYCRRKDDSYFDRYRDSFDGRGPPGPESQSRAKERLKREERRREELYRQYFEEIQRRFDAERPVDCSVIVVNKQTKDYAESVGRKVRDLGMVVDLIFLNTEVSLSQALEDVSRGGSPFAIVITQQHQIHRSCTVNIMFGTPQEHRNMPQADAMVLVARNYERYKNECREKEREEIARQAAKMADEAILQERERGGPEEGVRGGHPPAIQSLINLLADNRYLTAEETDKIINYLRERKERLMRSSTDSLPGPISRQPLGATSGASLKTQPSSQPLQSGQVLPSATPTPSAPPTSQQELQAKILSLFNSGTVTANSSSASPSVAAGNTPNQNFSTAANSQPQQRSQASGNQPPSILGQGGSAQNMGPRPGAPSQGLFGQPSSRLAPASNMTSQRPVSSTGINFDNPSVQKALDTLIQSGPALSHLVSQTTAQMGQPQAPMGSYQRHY
log2 fold change [1]: -0.101 | log2 fold change [5]: -0.011 | log2 fold change [6]: 0.023

OXR1 isoform 2 (UniProt Q8N573)
log2 fold change [2]: 0.054 | log2 fold change [4]: -0.046 | log2 fold change [6]: 0.01 | log2 fold change [7]: 0.013 | log2 fold change [11]: -0.096 | log2 fold change [9]: -0.053 | log2 fold change [10]: 0.004

NEU3 isoform 2 (UniProt Q9UQ49)
log2 fold change [1]: 0.112 | log2 fold change [5]: -0.071

NAP1L1 (UniProt B7Z9C2)
log2 fold change [2]: -0.124 | log2 fold change [3]: 0.028 | log2 fold change [4]: 0.064 | log2 fold change [6]: 0.23 | log2 fold change [7]: 0.068 | log2 fold change [8]: 0.001 | log2 fold change [9]: 0.179 | log2 fold change [10]: -0.081

OSBPL2 (UniProt Q9H1P3)
log2 fold change [3]: -0.443 | log2 fold change [8]: 0.148

NUDT6 (UniProt P53370)
Chain of UniProt P53370 (P53370 whole entry, looked up): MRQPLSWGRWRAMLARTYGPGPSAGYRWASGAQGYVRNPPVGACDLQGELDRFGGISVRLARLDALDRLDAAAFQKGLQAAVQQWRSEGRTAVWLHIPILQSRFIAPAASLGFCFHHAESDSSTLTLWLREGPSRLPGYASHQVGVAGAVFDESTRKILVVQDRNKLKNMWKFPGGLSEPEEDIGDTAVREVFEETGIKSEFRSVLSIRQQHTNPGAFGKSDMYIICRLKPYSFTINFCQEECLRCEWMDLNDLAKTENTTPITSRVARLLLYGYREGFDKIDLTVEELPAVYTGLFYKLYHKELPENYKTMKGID
log2 fold change [3]: 0.149 | log2 fold change [4]: 0.298 | log2 fold change [7]: 0.164 | log2 fold change [8]: -0.517 (active) | log2 fold change [11]: -0.097 | log2 fold change [9]: -0.385 | log2 fold change [10]: 0.127

NELFCD (UniProt Q8IXH7)
log2 fold change [2]: -0.005 | log2 fold change [4]: -0.321 | log2 fold change [6]: 0.234 | log2 fold change [11]: -0.12

MRM2 (UniProt Q9UI43)
log2 fold change [2]: -0.202 | log2 fold change [4]: -0.211

NDUFA7 (UniProt M0R0N0)
log2 fold change [1]: -0.307 | log2 fold change [4]: -0.344 | log2 fold change [5]: -0.063

OAF (UniProt Q86UD1)
Chain of UniProt Q86UD1 (Q86UD1 whole entry, looked up): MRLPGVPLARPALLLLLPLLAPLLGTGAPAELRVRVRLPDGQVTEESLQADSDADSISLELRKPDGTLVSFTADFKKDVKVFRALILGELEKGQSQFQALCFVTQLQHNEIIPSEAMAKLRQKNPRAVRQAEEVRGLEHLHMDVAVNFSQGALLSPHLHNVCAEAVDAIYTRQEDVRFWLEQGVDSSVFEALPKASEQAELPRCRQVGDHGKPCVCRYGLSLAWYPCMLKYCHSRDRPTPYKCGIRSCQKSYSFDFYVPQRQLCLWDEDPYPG
log2 fold change [1]: -0.089 | log2 fold change [3]: -0.188 | log2 fold change [5]: -0.029 | log2 fold change [8]: 0.019

NA (UniProt J3KR12)
log2 fold change [3]: -0.292 | log2 fold change [8]: -0.108 | log2 fold change [11]: 0.427

MOB2 isoform 3 (UniProt Q70IA6)
Chain of UniProt Q70IA6 (Q70IA6 whole entry, looked up): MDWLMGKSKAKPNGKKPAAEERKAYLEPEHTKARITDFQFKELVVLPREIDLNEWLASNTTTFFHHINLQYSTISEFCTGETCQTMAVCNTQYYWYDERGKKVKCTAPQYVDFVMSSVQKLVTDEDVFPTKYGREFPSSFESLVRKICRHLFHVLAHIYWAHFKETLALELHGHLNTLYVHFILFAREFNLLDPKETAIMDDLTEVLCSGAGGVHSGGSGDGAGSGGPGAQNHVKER
log2 fold change [3]: -0.251 | log2 fold change [6]: 0.044 | log2 fold change [8]: 0.062 | log2 fold change [11]: -0.368

MT-ND2 (UniProt P03891)
Chain of UniProt P03891 (P03891 whole entry, looked up): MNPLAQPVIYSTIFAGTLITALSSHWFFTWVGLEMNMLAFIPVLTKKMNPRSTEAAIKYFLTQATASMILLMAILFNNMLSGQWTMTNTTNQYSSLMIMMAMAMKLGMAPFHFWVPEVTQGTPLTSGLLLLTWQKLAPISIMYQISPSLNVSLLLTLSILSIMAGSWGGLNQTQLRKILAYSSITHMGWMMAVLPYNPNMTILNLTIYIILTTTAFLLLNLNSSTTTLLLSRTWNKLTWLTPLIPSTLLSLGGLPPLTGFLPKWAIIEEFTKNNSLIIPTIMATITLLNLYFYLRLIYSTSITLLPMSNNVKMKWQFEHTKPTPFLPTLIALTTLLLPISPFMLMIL
log2 fold change [2]: 0.146 | log2 fold change [3]: -0.128 | log2 fold change [4]: 0.036 | log2 fold change [6]: 0.036 | log2 fold change [8]: -0.01

MYLK (UniProt Q15746)
log2 fold change [1]: -0.063 | log2 fold change [3]: -0.064 | log2 fold change [4]: -0.21 | log2 fold change [5]: -0.081 | log2 fold change [6]: -0.059 | log2 fold change [7]: -0.089 | log2 fold change [8]: 0.175 | log2 fold change [9]: 0.204 | log2 fold change [10]: -0.041

MYO19 (UniProt Q96H55)
log2 fold change [2]: -0.112 | log2 fold change [4]: 0.051 | log2 fold change [6]: 0.029 | log2 fold change [11]: 0.232

OSBPL3 (UniProt Q9H4L5)
log2 fold change [1]: -0.079 | log2 fold change [2]: -0.43 | log2 fold change [4]: 0.106 | log2 fold change [5]: 0.077 | log2 fold change [7]: -0.077 | log2 fold change [11]: 0.307 | log2 fold change [9]: -0.072 | log2 fold change [10]: 0.171

ORC3 (UniProt Q9UBD5)
Chain of UniProt Q9UBD5 (Q9UBD5 whole entry, looked up): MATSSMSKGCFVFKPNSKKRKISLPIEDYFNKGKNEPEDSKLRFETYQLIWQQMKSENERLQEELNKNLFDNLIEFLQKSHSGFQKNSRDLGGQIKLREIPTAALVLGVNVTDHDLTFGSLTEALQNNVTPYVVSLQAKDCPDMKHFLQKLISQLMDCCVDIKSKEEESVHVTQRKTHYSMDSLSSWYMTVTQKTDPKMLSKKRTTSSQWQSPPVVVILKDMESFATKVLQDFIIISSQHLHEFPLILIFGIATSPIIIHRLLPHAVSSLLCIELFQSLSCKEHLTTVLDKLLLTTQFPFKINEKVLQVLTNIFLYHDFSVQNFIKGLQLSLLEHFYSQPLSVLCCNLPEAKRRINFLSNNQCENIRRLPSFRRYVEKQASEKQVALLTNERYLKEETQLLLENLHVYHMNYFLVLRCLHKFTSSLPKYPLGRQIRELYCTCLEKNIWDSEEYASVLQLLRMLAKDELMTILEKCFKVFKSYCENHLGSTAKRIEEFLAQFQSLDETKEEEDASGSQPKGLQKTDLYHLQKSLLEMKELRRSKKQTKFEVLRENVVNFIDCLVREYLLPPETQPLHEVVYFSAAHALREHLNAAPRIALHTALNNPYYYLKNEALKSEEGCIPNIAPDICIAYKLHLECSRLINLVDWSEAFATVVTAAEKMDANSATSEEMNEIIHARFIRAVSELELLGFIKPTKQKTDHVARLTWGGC
log2 fold change [2]: 0.067 | log2 fold change [7]: 0.032 | log2 fold change [9]: -0.195 | log2 fold change [10]: -0.144

MYSM1 (UniProt Q5VVJ2)
log2 fold change [1]: -0.205 | log2 fold change [5]: 0.237 | log2 fold change [7]: 0.564 | log2 fold change [9]: 0.174 | log2 fold change [10]: 0.141

NUDT7 (UniProt P0C024)
log2 fold change [1]: 0.01 | log2 fold change [5]: -0.05 | log2 fold change [6]: 0.286 | log2 fold change [11]: 0.12

NA, A0A1W2PSA9
log2 fold change [2]: 0.004 | log2 fold change [6]: -0.364

MMADHC (UniProt Q9H3L0)
log2 fold change [2]: 0.035 | log2 fold change [3]: 0.014 | log2 fold change [4]: 0.057 | log2 fold change [6]: 0.157 | log2 fold change [7]: 0.141 | log2 fold change [8]: 0.031 | log2 fold change [9]: 0.031 | log2 fold change [10]: 0.158

NKTR (UniProt P30414)
log2 fold change [3]: 0.074 | log2 fold change [8]: -0.023

NRGN (UniProt Q92686)
log2 fold change [2]: 0.144 | log2 fold change [6]: -0.231 | log2 fold change [11]: -0.215

OGFOD2 (UniProt Q6N063)
log2 fold change [2]: 0.005 | log2 fold change [3]: -0.151 | log2 fold change [4]: -0.012 | log2 fold change [6]: -0.313 | log2 fold change [7]: 0.036 | log2 fold change [8]: 0.097 | log2 fold change [11]: -0.073 | log2 fold change [9]: -0.012 | log2 fold change [10]: -0.003

MORC2 (UniProt Q9Y6X9)
Chain of UniProt Q9Y6X9 (Q9Y6X9 whole entry, looked up): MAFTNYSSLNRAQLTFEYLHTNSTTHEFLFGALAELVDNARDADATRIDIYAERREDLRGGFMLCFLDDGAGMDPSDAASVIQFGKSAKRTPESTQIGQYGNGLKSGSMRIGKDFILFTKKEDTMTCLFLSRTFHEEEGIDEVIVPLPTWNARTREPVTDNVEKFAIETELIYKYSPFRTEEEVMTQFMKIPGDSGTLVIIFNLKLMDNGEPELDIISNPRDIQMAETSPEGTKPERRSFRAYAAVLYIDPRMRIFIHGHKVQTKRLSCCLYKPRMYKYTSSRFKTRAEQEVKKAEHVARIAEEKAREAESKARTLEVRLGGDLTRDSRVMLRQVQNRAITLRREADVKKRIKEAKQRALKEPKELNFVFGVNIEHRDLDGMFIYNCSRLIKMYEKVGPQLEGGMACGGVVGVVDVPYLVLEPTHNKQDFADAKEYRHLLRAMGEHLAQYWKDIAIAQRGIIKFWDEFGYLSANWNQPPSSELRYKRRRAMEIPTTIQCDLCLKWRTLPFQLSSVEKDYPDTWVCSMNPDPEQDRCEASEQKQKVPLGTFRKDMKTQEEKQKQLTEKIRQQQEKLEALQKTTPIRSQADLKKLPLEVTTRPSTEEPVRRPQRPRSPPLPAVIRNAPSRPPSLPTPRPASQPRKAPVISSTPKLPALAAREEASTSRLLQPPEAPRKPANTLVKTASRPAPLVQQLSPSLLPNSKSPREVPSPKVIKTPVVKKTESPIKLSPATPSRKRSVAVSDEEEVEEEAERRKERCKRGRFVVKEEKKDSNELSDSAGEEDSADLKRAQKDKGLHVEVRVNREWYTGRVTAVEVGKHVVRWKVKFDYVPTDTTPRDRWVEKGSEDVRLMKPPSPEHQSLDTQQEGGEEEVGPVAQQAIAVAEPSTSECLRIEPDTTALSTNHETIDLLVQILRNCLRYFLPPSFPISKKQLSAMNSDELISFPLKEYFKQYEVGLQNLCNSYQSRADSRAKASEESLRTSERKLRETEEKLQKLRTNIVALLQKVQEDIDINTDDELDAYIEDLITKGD
log2 fold change [2]: -0.193 | log2 fold change [3]: -0.118 | log2 fold change [8]: -0.066 | log2 fold change [11]: -0.151

NMU (UniProt P48645)
log2 fold change [2]: -0.023 | log2 fold change [4]: 0.132 | log2 fold change [6]: 0.041 | log2 fold change [7]: 0.043 | log2 fold change [11]: 0.144 | log2 fold change [9]: -0.08 | log2 fold change [10]: 0.078

NKAP (UniProt Q8N5F7)
Chain of UniProt Q8N5F7 (Q8N5F7 whole entry, looked up): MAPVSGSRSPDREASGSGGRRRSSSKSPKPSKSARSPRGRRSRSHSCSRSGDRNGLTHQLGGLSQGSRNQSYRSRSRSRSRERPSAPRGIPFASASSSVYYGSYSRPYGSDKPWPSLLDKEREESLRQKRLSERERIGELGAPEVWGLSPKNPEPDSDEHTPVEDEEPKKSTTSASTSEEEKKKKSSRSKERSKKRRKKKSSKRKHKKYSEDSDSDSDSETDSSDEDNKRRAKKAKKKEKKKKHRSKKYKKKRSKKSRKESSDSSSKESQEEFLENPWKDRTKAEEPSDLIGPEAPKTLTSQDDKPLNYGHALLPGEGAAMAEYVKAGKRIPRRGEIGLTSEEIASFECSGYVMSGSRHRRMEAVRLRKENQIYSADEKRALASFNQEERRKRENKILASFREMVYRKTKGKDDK
log2 fold change [2]: -0.043 | log2 fold change [3]: 0.027 | log2 fold change [4]: -0.028 | log2 fold change [6]: 0.019 | log2 fold change [7]: 0.099 | log2 fold change [8]: -0.132 | log2 fold change [11]: 0.111 | log2 fold change [9]: -0.144 | log2 fold change [10]: -0.144

NA, A0A494C071
log2 fold change [2]: -0.484 | log2 fold change [3]: -0.407 | log2 fold change [4]: -0.153 | log2 fold change [6]: 0 | log2 fold change [7]: 0.023 | log2 fold change [8]: 0.212 | log2 fold change [11]: -0.022 | log2 fold change [9]: -0.086 | log2 fold change [10]: -0.105

MLH1 (UniProt P40692)
log2 fold change [2]: 0.058 | log2 fold change [3]: -0.102 | log2 fold change [6]: -0.042 | log2 fold change [8]: -0.017 | log2 fold change [11]: -0.098

NA (UniProt B2RBV5)
log2 fold change [1]: 0.06 | log2 fold change [3]: -0.055 | log2 fold change [5]: 0.029 | log2 fold change [6]: 0.045 | log2 fold change [7]: 0.12 | log2 fold change [8]: 0.056 | log2 fold change [11]: -0.001 | log2 fold change [9]: -0.014 | log2 fold change [10]: -0.058

MOB3B (UniProt Q86TA1)
log2 fold change [2]: -0.082 | log2 fold change [3]: -0.288 | log2 fold change [4]: -0.021 | log2 fold change [6]: -0.049 | log2 fold change [8]: -0.023

NA, A0A2R8Y3M9
log2 fold change [1]: -0.104 | log2 fold change [2]: -0.17 | log2 fold change [5]: -0.011 | log2 fold change [6]: 0.372

NASP isoform 2 (UniProt P49321)
log2 fold change [3]: 0.24 | log2 fold change [8]: -0.475

MON1A (UniProt Q86VX9)
log2 fold change [1]: 0.016 | log2 fold change [3]: 0.001 | log2 fold change [5]: -0.005 | log2 fold change [6]: 0.017 | log2 fold change [7]: 0.161 | log2 fold change [8]: -0.157 | log2 fold change [11]: -0.013 | log2 fold change [9]: -0.275 | log2 fold change [10]: 0.041

NOS1AP (UniProt O75052)
Chain of UniProt O75052 (O75052 whole entry, looked up): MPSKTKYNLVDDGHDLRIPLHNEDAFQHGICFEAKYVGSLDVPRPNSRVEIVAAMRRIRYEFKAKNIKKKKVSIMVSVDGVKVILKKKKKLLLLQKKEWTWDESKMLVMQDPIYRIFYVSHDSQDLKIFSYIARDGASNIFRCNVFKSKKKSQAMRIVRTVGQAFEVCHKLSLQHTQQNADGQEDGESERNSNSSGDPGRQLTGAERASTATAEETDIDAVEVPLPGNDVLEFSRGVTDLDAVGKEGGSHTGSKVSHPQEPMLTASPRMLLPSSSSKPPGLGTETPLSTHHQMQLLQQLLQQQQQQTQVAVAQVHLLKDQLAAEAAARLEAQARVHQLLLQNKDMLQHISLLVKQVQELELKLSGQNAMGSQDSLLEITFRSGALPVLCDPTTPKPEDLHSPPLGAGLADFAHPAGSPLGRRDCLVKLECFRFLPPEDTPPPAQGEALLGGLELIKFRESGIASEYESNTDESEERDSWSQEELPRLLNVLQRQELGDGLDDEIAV
log2 fold change [3]: -0.27 | log2 fold change [4]: -0.302 | log2 fold change [7]: -0.225 | log2 fold change [8]: 0.312 | log2 fold change [11]: -0.186 | log2 fold change [9]: 0.59 | log2 fold change [10]: -0.337

PACRGL (UniProt Q8N7B6)
log2 fold change [1]: 0.055 | log2 fold change [5]: -0.116

OVCA2 (UniProt Q8WZ82)
log2 fold change [2]: -0.067 | log2 fold change [3]: 0.03 | log2 fold change [6]: 0.08 | log2 fold change [7]: -0.085 | log2 fold change [8]: 0.206 | log2 fold change [9]: 0.08 | log2 fold change [10]: -0.031
